From PubChem
Compounds with a hit are over-represented: about 3.6% of the library has one in this group of screens.
CendR NRP1 mod = alters CendR peptide binding to human NRP-1; inhibition, % at 25 µM; actives 0.85% (n = 360,000); FAM-RPARPAR peptide binding to NRP-1, fluorescence polarization;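 active = inhibition or corrected inhibition above about 18%, plus a signal ratio from 0.5 to 1.5, limit read from the data, passing the limit was not always enough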
NadD block = inhibitors of Staphylococcus aureus NadD. inhibition, % at 20 µM. actives 0.78% (n = 360,000). purified NadD enzyme, colorimetric absorbance read-out; in the data active = inhibition above about 26%
CRFBP-R2 block = antagonists of CRF-binding protein/CRF-R2 receptor complex. HEK293 CRF-R2/CRF-BP, CRF-induced calcium fluorescence. inhibition, % at 11.8 µM. actives 0.59% (n = 350,000). AID 588475;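 active = inhibition of the ligand-induced calcium signal above about 50% at the single tested concentration, limit read from the data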
FAS-TE inh = FAS thioesterase (human) inhibition | P49327 | recombinant FAS-TE, OMFH fluorogenic substrate, fluorescence endpoint | inhibition, % at 15 µM | actives 0.67% (n = 360,000) | AID 602261;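 active = compounds whose normalised, plate-corrected inhibition of enzyme fluorescence in the single-dose primary screen is 50% or more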;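 also: 0% = DMSO with enzyme and 100% = substrate without enzyme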
Myeloid diff 2 = compounds promoting myeloid differentiation. ER-HoxA9 myeloid progenitors, lysozyme-GFP differentiation, flow cytometry. calls only at 10 µM. actives 1% (n = 360,000). AID 624256;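 active = normalized GFP-positive differentiation at or above the plate's own cutoff, the solvent-only control mean plus 3 SD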;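 also: cells exposed to compound for four days before flow analysis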
* hit, by the source's call; i = inactive; ? = inconclusive; · = not tested or not shown; + = active, no number.

SMILES	CendR NRP1 mod	NadD block	CRFBP-R2 block	FAS-TE inh	Myeloid diff 2
C#CCOCCOCCOCCNc1nc(N2CCN(C(=O)CCCCCCCCCCNC(=O)Cn3cc(CCCCCN)nn3)CC2)nc(N2CCN(C(=O)CCCCCCCCCCNC(=O)[C@H]([C@@H](C)CC)n3cc(CCCCN=C(N)N)nn3)CC2)n1	11.9	43.3*	-110.3	-44.0	i
CCOc1ccc(S(=O)(=O)N(CC)CC(=O)NCc2cccnc2)cc1C	0.7	3.0	5.6	-3.9	i
NNC(=O)c1sc2cc(C(F)(F)F)cnc2c1-c1cccs1	1.4	0.7	-26.9	-1.3	+
Cc1c(Cl)cccc1NC(=O)NN1CCN(C)CC1	-8.0	-1.9	13.9	-6.3	+
CCCc1cc(O)c2c(C)cc(=O)oc2c1	-9.3	7.8	10.8	6.8	i
CCn1c(SCC(=O)Nc2ccc3c(c2)OCO3)nc2c(c1=O)SC(C)C2 (stereo not drawn)	-1.3	2.8	1.3	-1.9	+
CS(=O)(=O)N1N=C(c2ccc(Br)cc2)CC1c1ccc2c(c1)OCO2 (stereo not drawn)	-74.0	-7.0	1.3	16.0	+
COc1cc(OC)cc(C2=Cc3ccc(OC)cc3C(CC(C)=O)N2c2ccc(-c3cncnc3)cc2)c1 (stereo not drawn)	1.5	0.3	·	24.0	i
CCN(CC(=O)Nc1c(F)cccc1F)C(=O)c1cc(C)oc1C	3.0	0.7	-2.7	-3.7	i
COc1ccc(OCC(=O)O/N=C(\N)Cc2ccc(Cl)cc2Cl)cc1	45.6*	-1.4	18.9	5.5	i
Cc1ccc(NC=C(S(=O)(=O)c2ccccc2)S(=O)(=O)c2ccccc2)cc1	28.6*	0.3	-6.8	28.3	i
O=C(Nc1ccccc1)C1=C[C@@H](c2ccc(Br)cc2)C[C@@H](OCCCCO)O1	-1.0	-6.4	2.0	5.6	i
COc1ccccc1Cn1c(=S)[nH]c2cc(C(=O)N3CCCC3)ccc2c1=O	30.8*	-3.6	0.1	-1.2	i
CC(C)OC(=O)c1sc2nc(-c3ccccc3)ccc2c1N	-6.4	-3.5	-48.1	10.3	i
CCOC(=O)c1c(C)[nH]c(C)c1S(=O)(=O)NCCc1sccc1C	10.1	2.7	2.0	-0.8	+
CCCNC(=O)CCn1c(=S)oc2ccccc21	-10.0	-4.4	11.7	-5.2	i
C/C(=N/NC(=O)c1cc(-c2ccc(Br)s2)[nH]n1)c1ccco1	36.3*	3.5	-37.8	-4.8	i
CC(=O)c1c(C)[nH]c(C(=O)OCC(=O)Nc2cc(C(F)(F)F)ccc2N2CCOCC2)c1C	10.2	-2.6	-5.7	12.3	+
CCCCCC(=O)NNC(=O)c1ccc(F)cc1	7.4	-0.3	53.0*	-5.6	i
CCOC(=O)c1sc2ncc([N+](=O)[O-])cc2c1N	6.9	-11.7	-9.2	2.9	i
Cc1c(C)n(CC(O)CSc2ccccc2)c2ccccc12 (stereo not drawn)	1.1	-2.3	·	9.1	i
CCSc1nc2ccccc2n1Cc1ccccc1F	17.0	4.3	-1.2	6.4	i
O=C(Cc1ccc(Cl)cc1)NNC(=S)NC(=O)c1cccs1	37.4*	-2.5	23.2	-6.5	i
NC(N)=NN=C(c1ccc(F)cc1)c1ccc(C(F)(F)F)cc1	-0.7	-1.0	-44.9	-34.1	·
O=[N+]([O-])c1cc(-c2csc(NCCc3nc4cc(Cl)c(N5CCCCC5)cc4n3CCCO)n2)ccc1Cl	1.6	22.7	2.5	43.2	i
SMILES	CendR NRP1 mod	NadD block	CRFBP-R2 block	FAS-TE inh	Myeloid diff 2
CCCc1nc2sc3c(SCC(=O)NCc4ccco4)ncnc3c2c2c1CCC2	-57.8	33.9*	-2.7	6.6	i
O=C(c1cc(COc2cccc(C(F)(F)F)c2)on1)N1CCC(c2ccncc2)CC1	18.5	4.4	1.2	12.9	?
O=C(NCCN1CCC(n2c(=O)[nH]c3ccccc32)CC1)c1cccc(Cl)c1	8.4	-4.7	·	-6.5	i
COC(=O)N(C)C[C@@H]1OCc2ccccc2-c2c(n(C)c3ccccc23)C(=O)N([C@H](C)CO)C[C@@H]1C	0.5	-3.6	-6.6	-4.5	i
OC(CN1C2=NCCN2c2ccccc21)c1ccc(Br)cc1 (stereo not drawn)	-2.3	-1.0	2.9	-5.2	+
Cc1c(CC(=O)O)c(=O)oc2cc(OCc3ccc(F)cc3Cl)ccc12	50.9*	2.2	5.5	-4.0	i
O=C(Nc1ccccc1O)c1cc(S(=O)(=O)N2CCOCC2)c(Cl)cc1Cl	-0.1	-2.1	-4.8	-5.5	i
Cc1ccc(SCC(=O)OCC(=O)N(CC(C)C)C2CCS(=O)(=O)C2)cc1C (stereo not drawn)	11.0	1.5	12.3	-2.2	i
CCN1C(=O)[C@@H]2[C@@H](c3ccc(-c4ccc(OC)cc4)cc3)N3CCCC[C@@]3(C(=O)OC)[C@@H]2C1=O	-15.2	2.3	4.2	18.1	i
CCCn1nc(C(=O)Nc2ccc(S(=O)(=O)Nc3nccs3)cc2)c2ccccc2c1=O	-1.4	13.8	-9.8	-18.7	i
CC[C@@]1(C(=O)OC)N[C@H](CN(C)C(=O)Nc2ccc(Cl)cc2)[C@@H]2C(=O)N(Cc3ccccc3)C(=O)[C@@H]21	-9.3	-2.3	-26.9	0.2	i
CCCS(=O)(=O)NC(=O)C1(C)CCN(C(=O)Cc2ccc(F)cc2)C1 (stereo not drawn)	1.2	-0.1	·	-6.6	i
Cc1cc2nc(-c3ccccc3Br)n(/C=C(\c3ccccc3)n3c(=O)[nH]c4ccccc43)c2cc1C	11.0	7.2	·	12.4	i
COc1cccc(OC)c1C(=O)NC(=S)NNC(=O)[C@H]1C[C@@H]1c1ccccc1	-8.6	4.3	-1.7	-6.3	i
Cc1ccc(S(=O)(=O)NN=C2CCc3ccccc32)cc1	15.5	-0.5	10.8	1.0	i
CCN(CC)c1cc(C)c2cc(NC(=O)c3cccs3)ccc2n1	-4.1	-8.4	-28.4	12.6	i
Clc1ccc(-c2cc(-c3nnc4n3CCCCC4)c3ccccc3n2)cc1	-3.0	5.0	-1.5	-0.4	+
Cc1cc(C)c(NC(=O)c2ccc(CNS(=O)(=O)c3cc(C(F)(F)F)ccc3Cl)cc2)c(C)c1	2.3	15.6	58.7*	46.7	i
CCCCCc1ccc(CC(=O)O)cc1	38.4*	0.5	30.1	-2.9	i
Cc1ccc(S(=O)(=O)N2c3ccccc3CC2C)cc1 (stereo not drawn)	-5.3	-7.6	29.8	12.2	i
COc1ccc(/C=N/NS(=O)(=O)c2ccccc2)cc1OC(=O)c1ccc(C)cc1	-16.1	6.6	50.6*	19.3	i
Cc1cccc2cc(C#N)c(SCC(=O)Nc3ccccc3N3CCOCC3)nc12	-17.7	11.0	-8.8	26.9	+
COc1ccc(C(=O)NCCn2cc(SCC(=O)Nc3nnc(C)s3)c3ccccc32)cc1	24.2*	2.4	-35.9	3.8	i
CC1CCC(=NNS(=O)(=O)c2ccc([N+](=O)[O-])cc2)CC1 (stereo not drawn)	12.7	-1.8	-6.4	58.0*	i
O=C1CSC(=S)N1N=Cc1c(O)ccc2ccccc12	74.3	33.7*	-85.5	5.1	i
Cc1cccc(-n2c(SCC(=O)N3CCC(C(=O)O)CC3)nc3ccccc3c2=O)c1C	3.0	-3.9	1.9	-4.2	i
